Paper PMC10812921, “Transcriptional Coactivator BOB1 (OBF1, OCA-B) Modulates the Specificity of DNA Recognition by the POU-Domain Factors OCT1 and OCT2 in a Monomeric Configuration”

molecular target: POU1 (OCT1 POU domain) (human, UniProt P14859 260-458); assay: EMSA-SELEX-seq; no BOB1; 20 mM Tris-HCl pH 7.6, 140 mM NaCl, 10% glycerol, 0.5 mM EDTA, 0.05% Triton X-100, 0.1 mg/mL BSA, 0.1 mg/mL poly(dI-dC), 5 mM DTT, room temperature, 20 min; high values mean tight binding; conditions: protein: recombinant; dsDNA, one strand shown
Sequence (P14859 260-458): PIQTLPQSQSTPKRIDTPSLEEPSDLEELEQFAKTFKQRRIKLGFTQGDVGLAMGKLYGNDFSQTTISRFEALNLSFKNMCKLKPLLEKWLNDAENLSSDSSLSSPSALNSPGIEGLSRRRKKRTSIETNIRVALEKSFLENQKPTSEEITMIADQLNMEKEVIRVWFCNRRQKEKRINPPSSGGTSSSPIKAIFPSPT
In short: (§1)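 Binding preference is the percentage of sequenced 8-mers matching a motif pattern. Tagged POU-domain proteins expressed in E. coli BL21 were purified under denaturing conditions and renatured. For binding, 30 ng protein met 300 ng of a PCR-amplified double-stranded random 35-nt library, with or without 28 ng coactivator protein, in 20 μL Tris–HCl pH 7.6 binding buffer for 20 min at RT. Complex bands were cut from native 6% PAGE, eluted and PCR-amplified over four rounds, then Illumina-sequenced.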

Sequence	binding signal
ATGTGAAT	0.138 % of ANNNNAAN 8-mers
ATCGAAAT	0.0694 % of ANNNNAAN 8-mers
ATACTAAA	0.0648 % of ANNNNAAN 8-mers
AGGCCAAA	0.029 % of ANNNNAAN 8-mers
AAGAAAAT	0.158 % of ANNNNAAN 8-mers
ATGACAAA	0.0622 % of ANNNNAAN 8-mers
ACACAAAG	0.0309 % of ANNNNAAN 8-mers
ATCTTAAA	0.0648 % of ANNNNAAN 8-mers
ATCGCAAG	0.0179 % of ANNNNAAN 8-mers
ATTAGAAG	0.0786 % of ANNNNAAN 8-mers
AGGCCAAC	0.0107 % of ANNNNAAN 8-mers
ACCAAAAG	0.0236 % of ANNNNAAN 8-mers
ACACGAAT	0.0347 % of ANNNNAAN 8-mers
AAGACAAA	0.0538 % of ANNNNAAN 8-mers
AGTGAAAG	0.0469 % of ANNNNAAN 8-mers
AGGAAAAA	0.134 % of ANNNNAAN 8-mers
AGAAGAAA	0.0507 % of ANNNNAAN 8-mers
ATTGAAAT	0.257 % of ANNNNAAN 8-mers
AACAGAAG	0.0244 % of ANNNNAAN 8-mers
AAAGTAAA	0.0988 % of ANNNNAAN 8-mers

Sequence	binding signal
AACGAAAA	0.0522 % of ANNNNAAN 8-mers
ATTCTAAC	0.0503 % of ANNNNAAN 8-mers
ATGCAAAA	1.5 % of ANNNNAAN 8-mers
ATCGAAAC	0.0275 % of ANNNNAAN 8-mers
ACACGAAG	0.0206 % of ANNNNAAN 8-mers
AAAAGAAA	0.106 % of ANNNNAAN 8-mers
AAACGAAT	0.0767 % of ANNNNAAN 8-mers
AGAACAAA	0.032 % of ANNNNAAN 8-mers
AAAACAAA	0.158 % of ANNNNAAN 8-mers
ATCCAAAT	0.131 % of ANNNNAAN 8-mers
ACATTAAC	0.0984 % of ANNNNAAN 8-mers
AGCCTAAC	0.0153 % of ANNNNAAN 8-mers
AATAAAAA	0.137 % of ANNNNAAN 8-mers
ACCTAAAT	0.0393 % of ANNNNAAN 8-mers
AGCGGAAT	0.0622 % of ANNNNAAN 8-mers
ATAGTAAC	0.0282 % of ANNNNAAN 8-mers
AAACAAAC	0.066 % of ANNNNAAN 8-mers
ATCTGAAG	0.0297 % of ANNNNAAN 8-mers
ATAGAAAA	0.0767 % of ANNNNAAN 8-mers
ATCGAAAA	0.0511 % of ANNNNAAN 8-mers

molecular target: T1, POU2 (OCT2 POU domain) (human, UniProt P09086 175-386); assay: as above; conditions: protein: recombinant; dsDNA, one strand shown
T1 sequence: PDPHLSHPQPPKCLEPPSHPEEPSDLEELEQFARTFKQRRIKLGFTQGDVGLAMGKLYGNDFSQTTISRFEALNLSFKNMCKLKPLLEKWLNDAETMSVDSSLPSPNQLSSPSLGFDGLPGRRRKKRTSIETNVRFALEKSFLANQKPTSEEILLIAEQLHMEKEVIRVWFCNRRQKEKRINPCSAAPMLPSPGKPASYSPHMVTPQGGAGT
In short: as §1

Sequence	binding signal
ATGTGAAT	0.158 % of ANNNNAAN 8-mers
ATCGAAAT	0.0633 % of ANNNNAAN 8-mers
ATACTAAA	0.0886 % of ANNNNAAN 8-mers
AGGCCAAA	0.027 % of ANNNNAAN 8-mers
AAGAAAAT	0.125 % of ANNNNAAN 8-mers
ATGACAAA	0.0639 % of ANNNNAAN 8-mers
ACACAAAG	0.0196 % of ANNNNAAN 8-mers
ATCTTAAA	0.0552 % of ANNNNAAN 8-mers
ATCGCAAG	0.0219 % of ANNNNAAN 8-mers
ATTAGAAG	0.101 % of ANNNNAAN 8-mers
AGGCCAAC	0.0115 % of ANNNNAAN 8-mers
ACCAAAAG	0.0196 % of ANNNNAAN 8-mers
ACACGAAT	0.0575 % of ANNNNAAN 8-mers
AAGACAAA	0.0472 % of ANNNNAAN 8-mers
AGTGAAAG	0.0409 % of ANNNNAAN 8-mers
AGGAAAAA	0.0909 % of ANNNNAAN 8-mers
AGAAGAAA	0.0685 % of ANNNNAAN 8-mers
ATTGAAAT	0.29 % of ANNNNAAN 8-mers
AACAGAAG	0.0339 % of ANNNNAAN 8-mers
AAAGTAAA	0.0714 % of ANNNNAAN 8-mers

Sequence	binding signal
AACGAAAA	0.0529 % of ANNNNAAN 8-mers
ATTCTAAC	0.0495 % of ANNNNAAN 8-mers
ATGCAAAA	1.17 % of ANNNNAAN 8-mers
ATCGAAAC	0.0236 % of ANNNNAAN 8-mers
ACACGAAG	0.0196 % of ANNNNAAN 8-mers
AAAAGAAA	0.084 % of ANNNNAAN 8-mers
AAACGAAT	0.0783 % of ANNNNAAN 8-mers
AGAACAAA	0.0524 % of ANNNNAAN 8-mers
AAAACAAA	0.119 % of ANNNNAAN 8-mers
ATCCAAAT	0.11 % of ANNNNAAN 8-mers
ACATTAAC	0.115 % of ANNNNAAN 8-mers
AGCCTAAC	0.0144 % of ANNNNAAN 8-mers
AATAAAAA	0.132 % of ANNNNAAN 8-mers
ACCTAAAT	0.0489 % of ANNNNAAN 8-mers
AGCGGAAT	0.0725 % of ANNNNAAN 8-mers
ATAGTAAC	0.0414 % of ANNNNAAN 8-mers
AAACAAAC	0.0506 % of ANNNNAAN 8-mers
ATCTGAAG	0.0409 % of ANNNNAAN 8-mers
ATAGAAAA	0.0771 % of ANNNNAAN 8-mers
ATCGAAAA	0.0564 % of ANNNNAAN 8-mers

molecular target: POU1 (OCT1 POU domain);BOB1 (OBF1, OCA-B) (human;human, UniProt P14859;Q16633 260-458;1-256, |); assay: EMSA-SELEX-seq; with BOB1 (ternary complex band); 20 mM Tris-HCl pH 7.6, 140 mM NaCl, 10% glycerol, 0.5 mM EDTA, 0.05% Triton X-100, 0.1 mg/mL BSA, 0.1 mg/mL poly(dI-dC), 5 mM DTT, room temperature, 20 min; high values mean tight binding; conditions: protein: recombinant;recombinant; copies: 1;1; dsDNA, one strand shown
In short: as §1

Sequence	binding signal
ATGTGAAT	0.0921 % of ANNNNAAN 8-mers
ATCGAAAT	0.0777 % of ANNNNAAN 8-mers
ATACTAAA	0.0499 % of ANNNNAAN 8-mers
AGGCCAAA	0.0242 % of ANNNNAAN 8-mers
AAGAAAAT	0.226 % of ANNNNAAN 8-mers
ATGACAAA	0.0539 % of ANNNNAAN 8-mers
ACACAAAG	0.0418 % of ANNNNAAN 8-mers
ATCTTAAA	0.0515 % of ANNNNAAN 8-mers
ATCGCAAG	0.023 % of ANNNNAAN 8-mers
ATTAGAAG	0.0585 % of ANNNNAAN 8-mers
AGGCCAAC	0.0113 % of ANNNNAAN 8-mers
ACCAAAAG	0.0273 % of ANNNNAAN 8-mers
ACACGAAT	0.0379 % of ANNNNAAN 8-mers
AAGACAAA	0.0706 % of ANNNNAAN 8-mers
AGTGAAAG	0.0624 % of ANNNNAAN 8-mers
AGGAAAAA	0.18 % of ANNNNAAN 8-mers
AGAAGAAA	0.055 % of ANNNNAAN 8-mers
ATTGAAAT	0.189 % of ANNNNAAN 8-mers
AACAGAAG	0.0273 % of ANNNNAAN 8-mers
AAAGTAAA	0.114 % of ANNNNAAN 8-mers

Sequence	binding signal
AACGAAAA	0.0597 % of ANNNNAAN 8-mers
ATTCTAAC	0.0328 % of ANNNNAAN 8-mers
ATGCAAAA	3.15 % of ANNNNAAN 8-mers
ATCGAAAC	0.0316 % of ANNNNAAN 8-mers
ACACGAAG	0.0176 % of ANNNNAAN 8-mers
AAAAGAAA	0.119 % of ANNNNAAN 8-mers
AAACGAAT	0.0675 % of ANNNNAAN 8-mers
AGAACAAA	0.032 % of ANNNNAAN 8-mers
AAAACAAA	0.262 % of ANNNNAAN 8-mers
ATCCAAAT	0.209 % of ANNNNAAN 8-mers
ACATTAAC	0.0402 % of ANNNNAAN 8-mers
AGCCTAAC	0.0109 % of ANNNNAAN 8-mers
AATAAAAA	0.125 % of ANNNNAAN 8-mers
ACCTAAAT	0.0386 % of ANNNNAAN 8-mers
AGCGGAAT	0.0546 % of ANNNNAAN 8-mers
ATAGTAAC	0.023 % of ANNNNAAN 8-mers
AAACAAAC	0.109 % of ANNNNAAN 8-mers
ATCTGAAG	0.0359 % of ANNNNAAN 8-mers
ATAGAAAA	0.0695 % of ANNNNAAN 8-mers
ATCGAAAA	0.0441 % of ANNNNAAN 8-mers

molecular target: T2, POU2 (OCT2 POU domain);BOB1 (OBF1, OCA-B) (human;human, UniProt P09086;Q16633 175-386;1-256, |); assay: as above; conditions: protein: recombinant;recombinant; copies: 1;1; dsDNA, one strand shown
T2 sequence 1: T1 sequence
T2 sequence 2: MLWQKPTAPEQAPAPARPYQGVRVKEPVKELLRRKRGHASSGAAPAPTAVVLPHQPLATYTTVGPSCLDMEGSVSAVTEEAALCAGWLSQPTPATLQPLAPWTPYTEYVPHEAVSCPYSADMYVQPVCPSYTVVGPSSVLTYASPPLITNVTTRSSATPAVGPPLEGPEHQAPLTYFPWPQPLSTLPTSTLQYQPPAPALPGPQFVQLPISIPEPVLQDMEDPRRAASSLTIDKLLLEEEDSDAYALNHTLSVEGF
In short: as §1

Sequence	binding signal
ATGTGAAT	0.134 % of ANNNNAAN 8-mers
ATCGAAAT	0.0512 % of ANNNNAAN 8-mers
ATACTAAA	0.0594 % of ANNNNAAN 8-mers
AGGCCAAA	0.0281 % of ANNNNAAN 8-mers
AAGAAAAT	0.0958 % of ANNNNAAN 8-mers
ATGACAAA	0.0479 % of ANNNNAAN 8-mers
ACACAAAG	0.0305 % of ANNNNAAN 8-mers
ATCTTAAA	0.0636 % of ANNNNAAN 8-mers
ATCGCAAG	0.0206 % of ANNNNAAN 8-mers
ATTAGAAG	0.066 % of ANNNNAAN 8-mers
AGGCCAAC	0.0157 % of ANNNNAAN 8-mers
ACCAAAAG	0.019 % of ANNNNAAN 8-mers
ACACGAAT	0.0438 % of ANNNNAAN 8-mers
AAGACAAA	0.0438 % of ANNNNAAN 8-mers
AGTGAAAG	0.0504 % of ANNNNAAN 8-mers
AGGAAAAA	0.102 % of ANNNNAAN 8-mers
AGAAGAAA	0.0471 % of ANNNNAAN 8-mers
ATTGAAAT	0.137 % of ANNNNAAN 8-mers
AACAGAAG	0.0297 % of ANNNNAAN 8-mers
AAAGTAAA	0.0759 % of ANNNNAAN 8-mers

Sequence	binding signal
AACGAAAA	0.0462 % of ANNNNAAN 8-mers
ATTCTAAC	0.0322 % of ANNNNAAN 8-mers
ATGCAAAA	3.29 % of ANNNNAAN 8-mers
ATCGAAAC	0.0215 % of ANNNNAAN 8-mers
ACACGAAG	0.0157 % of ANNNNAAN 8-mers
AAAAGAAA	0.0702 % of ANNNNAAN 8-mers
AAACGAAT	0.0792 % of ANNNNAAN 8-mers
AGAACAAA	0.033 % of ANNNNAAN 8-mers
AAAACAAA	0.125 % of ANNNNAAN 8-mers
ATCCAAAT	0.133 % of ANNNNAAN 8-mers
ACATTAAC	0.0363 % of ANNNNAAN 8-mers
AGCCTAAC	0.0157 % of ANNNNAAN 8-mers
AATAAAAA	0.0958 % of ANNNNAAN 8-mers
ACCTAAAT	0.0421 % of ANNNNAAN 8-mers
AGCGGAAT	0.0636 % of ANNNNAAN 8-mers
ATAGTAAC	0.038 % of ANNNNAAN 8-mers
AAACAAAC	0.0512 % of ANNNNAAN 8-mers
ATCTGAAG	0.0413 % of ANNNNAAN 8-mers
ATAGAAAA	0.0619 % of ANNNNAAN 8-mers
ATCGAAAA	0.0454 % of ANNNNAAN 8-mers
